# Laboratory results published in ChEMBL document CHEMBL2218924, “A broad activity screen in support of a chemogenomic map for kinase signalling research and drug discovery” (Biochem J, 2013).
# Tests used:
# [1] = biological target: Tyrosine-protein kinase SYK (Homo sapiens) (UniProt P43405); conditions: at 10 µM
# [2] = biological target: T1, Mitogen-activated protein kinase kinase kinase 7 (Homo sapiens) (UniProt O43318); conditions: at 1 µM
# T1 sequence (whole entry): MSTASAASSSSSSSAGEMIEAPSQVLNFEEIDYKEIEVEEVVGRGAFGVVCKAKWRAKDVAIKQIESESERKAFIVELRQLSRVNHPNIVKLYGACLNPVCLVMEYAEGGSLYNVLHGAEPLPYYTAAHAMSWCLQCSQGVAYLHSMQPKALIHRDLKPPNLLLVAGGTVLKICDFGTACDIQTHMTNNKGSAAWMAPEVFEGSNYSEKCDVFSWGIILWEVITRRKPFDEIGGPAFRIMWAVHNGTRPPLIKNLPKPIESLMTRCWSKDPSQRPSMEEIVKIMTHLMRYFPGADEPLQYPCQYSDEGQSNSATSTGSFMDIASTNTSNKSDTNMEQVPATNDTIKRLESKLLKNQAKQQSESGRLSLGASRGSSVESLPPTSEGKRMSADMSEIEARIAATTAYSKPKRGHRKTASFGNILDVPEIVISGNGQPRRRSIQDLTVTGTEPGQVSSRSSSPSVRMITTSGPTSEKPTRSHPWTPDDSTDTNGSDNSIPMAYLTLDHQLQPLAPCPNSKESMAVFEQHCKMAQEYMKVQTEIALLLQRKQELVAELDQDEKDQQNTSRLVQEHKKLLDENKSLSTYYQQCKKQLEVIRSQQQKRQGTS
# [3] = biological target: T1, Mitogen-activated protein kinase kinase kinase 7 (Homo sapiens); conditions: at 10 µM
# [4] = biological target: T2, Serine/threonine-protein kinase TAO1 (Homo sapiens) (UniProt Q7L7X3); conditions: at 1 µM
# T2 sequence (whole entry): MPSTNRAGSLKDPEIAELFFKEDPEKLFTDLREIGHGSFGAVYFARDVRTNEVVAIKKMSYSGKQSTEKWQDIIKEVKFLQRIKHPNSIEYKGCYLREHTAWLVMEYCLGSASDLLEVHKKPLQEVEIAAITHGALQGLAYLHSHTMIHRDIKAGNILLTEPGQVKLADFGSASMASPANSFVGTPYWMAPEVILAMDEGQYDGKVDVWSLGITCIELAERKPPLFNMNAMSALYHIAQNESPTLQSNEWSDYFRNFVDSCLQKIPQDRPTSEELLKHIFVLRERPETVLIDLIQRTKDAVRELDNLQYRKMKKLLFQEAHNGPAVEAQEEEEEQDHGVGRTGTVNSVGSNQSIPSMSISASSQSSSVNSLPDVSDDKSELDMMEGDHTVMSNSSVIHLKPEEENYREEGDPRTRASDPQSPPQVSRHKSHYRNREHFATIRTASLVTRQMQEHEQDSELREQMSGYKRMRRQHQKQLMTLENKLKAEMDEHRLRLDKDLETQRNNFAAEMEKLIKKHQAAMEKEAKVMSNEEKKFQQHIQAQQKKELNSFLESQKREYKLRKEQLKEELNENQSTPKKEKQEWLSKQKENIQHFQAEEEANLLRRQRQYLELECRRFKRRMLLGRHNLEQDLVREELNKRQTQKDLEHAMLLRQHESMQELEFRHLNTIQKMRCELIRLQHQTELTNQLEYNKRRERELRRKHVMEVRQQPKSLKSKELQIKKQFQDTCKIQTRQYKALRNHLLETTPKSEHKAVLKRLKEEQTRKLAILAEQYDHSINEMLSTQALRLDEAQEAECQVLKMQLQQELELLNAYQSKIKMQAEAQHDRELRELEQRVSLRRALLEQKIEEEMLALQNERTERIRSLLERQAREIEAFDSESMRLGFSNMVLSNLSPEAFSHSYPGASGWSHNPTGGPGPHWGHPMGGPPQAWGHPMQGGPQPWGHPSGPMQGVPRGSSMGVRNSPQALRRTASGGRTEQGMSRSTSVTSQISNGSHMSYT
# [5] = biological target: T2, Serine/threonine-protein kinase TAO1 (Homo sapiens); conditions: at 10 µM
# [6] = biological target: T3, Serine/threonine-protein kinase TAO2 (Homo sapiens) (UniProt Q9UL54); conditions: at 10 µM
# T3 sequence (whole entry): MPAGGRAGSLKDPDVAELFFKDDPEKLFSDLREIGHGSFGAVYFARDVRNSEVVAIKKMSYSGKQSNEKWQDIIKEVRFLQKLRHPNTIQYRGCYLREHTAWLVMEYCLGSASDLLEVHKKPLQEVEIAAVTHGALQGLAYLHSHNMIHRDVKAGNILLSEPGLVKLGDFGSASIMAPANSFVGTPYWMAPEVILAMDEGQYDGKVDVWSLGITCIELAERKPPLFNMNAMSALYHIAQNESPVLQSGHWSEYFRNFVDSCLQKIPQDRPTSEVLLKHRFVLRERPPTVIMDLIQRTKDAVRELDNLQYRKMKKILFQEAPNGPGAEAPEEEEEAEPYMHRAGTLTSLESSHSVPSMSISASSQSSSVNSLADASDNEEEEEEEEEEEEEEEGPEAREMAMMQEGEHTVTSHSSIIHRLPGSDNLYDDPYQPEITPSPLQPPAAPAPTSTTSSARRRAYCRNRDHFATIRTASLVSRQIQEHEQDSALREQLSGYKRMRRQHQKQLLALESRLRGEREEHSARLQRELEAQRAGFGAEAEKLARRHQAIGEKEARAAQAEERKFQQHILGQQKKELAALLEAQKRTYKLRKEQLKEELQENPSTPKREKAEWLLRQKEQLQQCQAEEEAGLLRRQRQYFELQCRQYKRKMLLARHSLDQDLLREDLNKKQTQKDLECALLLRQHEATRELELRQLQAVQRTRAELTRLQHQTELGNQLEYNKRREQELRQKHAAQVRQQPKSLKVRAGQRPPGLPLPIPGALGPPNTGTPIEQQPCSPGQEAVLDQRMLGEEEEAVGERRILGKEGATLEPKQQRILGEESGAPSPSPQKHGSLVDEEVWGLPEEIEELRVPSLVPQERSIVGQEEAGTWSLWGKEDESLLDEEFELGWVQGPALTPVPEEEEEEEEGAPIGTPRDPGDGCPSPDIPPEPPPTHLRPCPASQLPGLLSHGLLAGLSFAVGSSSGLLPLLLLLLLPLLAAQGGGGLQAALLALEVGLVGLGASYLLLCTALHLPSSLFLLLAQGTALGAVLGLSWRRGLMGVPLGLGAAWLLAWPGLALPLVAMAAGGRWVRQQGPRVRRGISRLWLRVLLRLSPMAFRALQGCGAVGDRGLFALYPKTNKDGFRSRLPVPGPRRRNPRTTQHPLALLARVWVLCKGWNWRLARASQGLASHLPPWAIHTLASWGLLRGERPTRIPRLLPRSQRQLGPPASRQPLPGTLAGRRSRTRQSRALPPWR
# [7] = biological target: T4, Serine/threonine-protein kinase TAO3 (Homo sapiens) (UniProt Q9H2K8); conditions: at 10 µM
# T4 sequence (whole entry): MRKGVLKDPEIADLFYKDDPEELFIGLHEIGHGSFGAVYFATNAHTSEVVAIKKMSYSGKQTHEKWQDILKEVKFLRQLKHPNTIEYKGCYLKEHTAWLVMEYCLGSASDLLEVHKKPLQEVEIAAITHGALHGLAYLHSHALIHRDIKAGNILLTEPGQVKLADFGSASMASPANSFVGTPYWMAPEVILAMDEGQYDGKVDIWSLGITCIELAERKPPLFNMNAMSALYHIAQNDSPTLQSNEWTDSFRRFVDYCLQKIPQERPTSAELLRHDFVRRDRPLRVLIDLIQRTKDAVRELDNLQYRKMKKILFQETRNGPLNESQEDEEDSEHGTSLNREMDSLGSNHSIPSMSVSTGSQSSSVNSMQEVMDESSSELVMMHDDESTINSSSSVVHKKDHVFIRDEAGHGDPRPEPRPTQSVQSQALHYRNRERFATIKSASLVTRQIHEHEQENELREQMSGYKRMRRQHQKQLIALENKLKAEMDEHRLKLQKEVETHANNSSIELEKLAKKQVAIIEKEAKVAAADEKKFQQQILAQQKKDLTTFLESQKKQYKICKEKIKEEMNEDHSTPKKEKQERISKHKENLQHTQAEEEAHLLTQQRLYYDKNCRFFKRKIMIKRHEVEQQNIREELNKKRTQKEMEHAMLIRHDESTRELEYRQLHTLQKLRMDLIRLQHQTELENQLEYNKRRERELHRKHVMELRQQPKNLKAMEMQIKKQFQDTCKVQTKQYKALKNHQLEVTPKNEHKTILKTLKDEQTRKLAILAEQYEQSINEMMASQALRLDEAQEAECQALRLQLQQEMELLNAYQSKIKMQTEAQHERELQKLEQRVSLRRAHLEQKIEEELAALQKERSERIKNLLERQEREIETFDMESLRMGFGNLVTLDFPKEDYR
# [8] = biological target: T5, Serine/threonine-protein kinase TBK1 (Homo sapiens) (UniProt Q9UHD2); conditions: at 1 µM
# T5 sequence (whole entry): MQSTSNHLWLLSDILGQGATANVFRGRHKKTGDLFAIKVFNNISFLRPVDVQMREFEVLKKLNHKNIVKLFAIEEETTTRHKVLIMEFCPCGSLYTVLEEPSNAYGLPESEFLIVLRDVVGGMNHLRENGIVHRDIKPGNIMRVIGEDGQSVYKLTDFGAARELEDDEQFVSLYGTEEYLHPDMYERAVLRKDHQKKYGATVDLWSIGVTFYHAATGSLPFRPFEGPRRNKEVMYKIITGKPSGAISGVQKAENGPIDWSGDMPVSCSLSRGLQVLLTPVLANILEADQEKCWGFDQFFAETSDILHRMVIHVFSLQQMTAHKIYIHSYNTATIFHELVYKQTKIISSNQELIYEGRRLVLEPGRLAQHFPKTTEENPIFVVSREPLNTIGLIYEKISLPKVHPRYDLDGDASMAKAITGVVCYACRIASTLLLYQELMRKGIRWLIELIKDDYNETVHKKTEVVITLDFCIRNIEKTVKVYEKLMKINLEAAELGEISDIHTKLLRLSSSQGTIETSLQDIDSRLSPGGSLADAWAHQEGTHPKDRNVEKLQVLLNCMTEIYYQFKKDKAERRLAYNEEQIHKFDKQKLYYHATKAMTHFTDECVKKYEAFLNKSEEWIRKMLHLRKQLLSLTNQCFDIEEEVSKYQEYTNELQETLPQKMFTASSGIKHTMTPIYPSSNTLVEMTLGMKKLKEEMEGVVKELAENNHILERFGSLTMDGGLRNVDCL
# [9] = biological target: T5, Serine/threonine-protein kinase TBK1 (Homo sapiens); conditions: at 10 µM
# [10] = biological target: T6, Inhibitor of nuclear factor kappa-B kinase subunit alpha (Homo sapiens) (UniProt O15111); conditions: at 10 µM
# T6 sequence (whole entry): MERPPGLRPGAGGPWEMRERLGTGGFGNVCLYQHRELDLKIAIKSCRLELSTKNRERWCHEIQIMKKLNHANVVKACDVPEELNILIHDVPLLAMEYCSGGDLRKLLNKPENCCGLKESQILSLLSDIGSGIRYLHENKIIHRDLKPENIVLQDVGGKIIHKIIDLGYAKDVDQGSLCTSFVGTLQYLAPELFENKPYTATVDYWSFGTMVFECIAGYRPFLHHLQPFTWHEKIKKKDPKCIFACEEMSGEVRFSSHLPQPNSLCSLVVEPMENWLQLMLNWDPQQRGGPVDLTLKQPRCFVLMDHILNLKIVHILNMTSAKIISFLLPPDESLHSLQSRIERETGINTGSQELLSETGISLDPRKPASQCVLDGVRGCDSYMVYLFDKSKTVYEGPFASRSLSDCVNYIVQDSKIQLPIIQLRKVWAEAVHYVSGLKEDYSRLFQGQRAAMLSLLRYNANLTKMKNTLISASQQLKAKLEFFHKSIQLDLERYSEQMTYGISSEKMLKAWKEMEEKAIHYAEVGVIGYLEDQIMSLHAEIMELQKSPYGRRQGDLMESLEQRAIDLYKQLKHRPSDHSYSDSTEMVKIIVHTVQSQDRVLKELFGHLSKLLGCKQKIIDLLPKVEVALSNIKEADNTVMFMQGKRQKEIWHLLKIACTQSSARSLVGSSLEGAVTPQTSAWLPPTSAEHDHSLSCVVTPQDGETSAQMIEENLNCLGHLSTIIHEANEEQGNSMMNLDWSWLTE
# [11] = biological target: Insulin receptor (Homo sapiens) (UniProt P06213); conditions: at 1 µM
# Chain of Insulin receptor (Homo sapiens) (P06213 28-758 limits assumed): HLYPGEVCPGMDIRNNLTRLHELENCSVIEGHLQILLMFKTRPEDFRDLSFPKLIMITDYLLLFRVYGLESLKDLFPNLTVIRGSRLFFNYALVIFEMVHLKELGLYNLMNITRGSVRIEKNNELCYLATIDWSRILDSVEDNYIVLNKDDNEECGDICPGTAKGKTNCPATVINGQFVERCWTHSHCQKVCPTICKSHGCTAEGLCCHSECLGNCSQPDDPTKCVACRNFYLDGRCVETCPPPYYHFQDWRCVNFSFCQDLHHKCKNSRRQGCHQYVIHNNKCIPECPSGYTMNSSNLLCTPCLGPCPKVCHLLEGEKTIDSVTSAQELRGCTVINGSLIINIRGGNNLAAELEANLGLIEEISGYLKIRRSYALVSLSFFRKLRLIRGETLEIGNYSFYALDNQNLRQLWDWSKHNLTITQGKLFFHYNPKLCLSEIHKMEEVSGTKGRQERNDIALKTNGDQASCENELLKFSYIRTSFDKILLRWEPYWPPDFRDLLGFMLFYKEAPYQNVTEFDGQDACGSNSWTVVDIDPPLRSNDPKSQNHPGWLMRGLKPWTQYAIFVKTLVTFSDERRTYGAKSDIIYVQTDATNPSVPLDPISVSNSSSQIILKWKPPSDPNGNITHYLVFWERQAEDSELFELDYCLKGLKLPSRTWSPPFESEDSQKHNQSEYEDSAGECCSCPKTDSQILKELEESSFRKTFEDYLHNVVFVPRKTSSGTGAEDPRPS
# Chain of Insulin receptor (Homo sapiens) (P06213 763-1382 limits assumed): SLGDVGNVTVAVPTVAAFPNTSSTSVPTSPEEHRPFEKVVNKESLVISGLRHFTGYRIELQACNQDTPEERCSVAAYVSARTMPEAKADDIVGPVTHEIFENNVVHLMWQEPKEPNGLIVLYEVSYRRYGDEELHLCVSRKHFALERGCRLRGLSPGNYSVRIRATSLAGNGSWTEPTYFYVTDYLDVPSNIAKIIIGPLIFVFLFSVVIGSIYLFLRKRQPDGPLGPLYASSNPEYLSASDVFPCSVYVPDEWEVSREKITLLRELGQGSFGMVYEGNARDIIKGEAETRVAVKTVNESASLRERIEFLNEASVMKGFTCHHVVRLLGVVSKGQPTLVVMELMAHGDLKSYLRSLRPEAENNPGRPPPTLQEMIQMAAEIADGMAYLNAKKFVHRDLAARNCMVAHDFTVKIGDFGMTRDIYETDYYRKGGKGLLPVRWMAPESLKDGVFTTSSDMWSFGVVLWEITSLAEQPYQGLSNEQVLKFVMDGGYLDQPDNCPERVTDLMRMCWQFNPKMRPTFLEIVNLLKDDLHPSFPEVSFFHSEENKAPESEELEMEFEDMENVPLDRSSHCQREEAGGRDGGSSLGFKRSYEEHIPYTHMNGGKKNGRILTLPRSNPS
compound,measurement,setting,value
CSc1nc(-c2ccc(F)cc2)c(-c2ccnc(NC(C)c3ccccc3)c2)[nH]1 (stereo unspecified),residual activity,[1],75%
same,residual activity,[2],101%
same,residual activity,[3],93%
same,residual activity,[4],102%
same,residual activity,[5],83%
same,residual activity,[6],83%
same,residual activity,[7],91%
same,residual activity,[8],102%
same,residual activity,[9],77%
same,residual activity,[10],95%
same,residual activity,[11],126%
